# Measurements: PubChem BioAssay (EPA / NIEHS)
# Calls of active or inactive are those of the source. Rule for the calls: active = hit-call score of the fitted dose curve at least 0.9, where 1 is the maximum; inactive = score below 0.9.
# Legend:
# [1] = CEETOX_H295R_OHPROG: CeeTox H295R High-throughput Steroidogenesis Assay for OH-Progesterone (OHPROG) (AID 2283435); settings: actives raise or lower the signal;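 for AC50: 17alpha-hydroxyprogesterone secreted into medium measured by HPLC-MS/MS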
# Method in brief: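 Steps: seed H295R cells and adhere overnight; stimulate with 10 uM forskolin for 48 h; replace with chemical-containing medium (0.1% DMSO) for 48 h; extract medium with MTBE; quantify 17alpha-hydroxyprogesterone by reverse-phase C18 HPLC-MS/MS against a 7-point curve.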
# [2] = CEETOX_H295R_CORTIC: CeeTox H295R High-throughput Steroidogenesis Assay for Corticosterone (CORTIC) (AID 2283437); settings: actives raise or lower the signal
# Method in brief: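 Medium corticosterone was quantified by tandem mass spectrometry following 48 hours of chemical exposure (0.1% DMSO) in human H295R cells previously stimulated 48 hours with 10 uM forskolin. Viability checked by MTT; chemicals diluted and retested when viability fell below 70%.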
# [3] = CEETOX_H295R_CORTISOL: CeeTox H295R High-throughput Steroidogenesis Assay for Cortisol (AID 2283438); settings: actives raise or lower the signal
# Method in brief: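 Cortisol synthesis by H295R cells is measured 48 h after chemical dosing, following a 48 h stimulation with 10 uM forskolin. Hormone is extracted and quantified by HPLC-MS/MS, and activity is fitted bidirectionally against the DMSO control.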
# [4] = CEETOX_H295R_DOC: CeeTox H295R High-throughput Steroidogenesis Assay for DOC (AID 2283439); settings: actives raise or lower the signal
# Method in brief: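 Steps: seed H295R, adhere overnight; 10 uM forskolin 48 h; replace with chemical medium (0.1% DMSO) 48 h; collect medium, MTBE extraction, HPLC-MS/MS for DOC. Viability then checked by MTT; cytotoxic chemicals diluted until viability ≥70%.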
# [5] = CEETOX_H295R_ESTRADIOL: CeeTox H295R High-throughput Steroidogenesis Assay for Estradiol (AID 2283440); settings: actives raise or lower the signal;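 note: estradiol secreted into medium quantified by LC-MS/MS after dansyl derivatisation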
# Method in brief: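 Estradiol secreted into the medium was measured by tandem mass spectrometry after liquid-liquid extraction and dansylation. Human H295R cells had been forskolin-primed (10 uM, 48 h) before a 48 h chemical exposure with 0.1% DMSO.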
# [6] = CEETOX_H295R_ESTRONE: CeeTox H295R High-throughput Steroidogenesis Assay for Estrone (AID 2283441); settings: actives raise or lower the signal;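 for AC50: human adrenal H295R cells prestimulated with forskolin for two days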
# Method in brief: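 Estrone secreted into medium quantified by LC-MS/MS after dansyl chloride derivatization, following 48 h chemical exposure (0.1% DMSO final) of forskolin-prestimulated (10 uM, 48 h) H295R cells; gain or loss fitted against DMSO; MTT viability in same wells.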
# [7] = read-out: Tumor necrosis factor receptor superfamily member 6 (Homo sapiens) (UniProt P25445); experiment: LTEA_HepaRG_FAS: Life Technologies and Expression Analysis (LTEA) Assay for Fas cell surface death receptor (FAS) using HepaRG (AID 2283447); settings: mRNA level, 48 h; actives raise or lower the signal
# Method in brief: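 FAS transcript level was measured by TaqMan qRT-PCR against three housekeeping genes after 48 h chemical exposure. Cells were HepaRG, 0.5% DMSO vehicle, with a top concentration of 100 uM and half-log dilutions over eight points, in duplicate.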
# [8] = read-out: Fatty acid synthase (Homo sapiens) (UniProt P49327); experiment: LTEA_HepaRG_FASN: Life Technologies and Expression Analysis (LTEA) Assay for Fatty Acid Synthase (FASN) using HepaRG (AID 2283448); settings: mRNA level, 48 h; actives raise or lower the signal;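 for AC50: differentiated human HepaRG liver cells in serum-free induction medium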
# Method in brief: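 Cells were plated, cultured 48 h, switched to serum-free induction medium, then dosed in duplicate (max 100 uM, half-log dilutions, 0.5% DMSO) for 48 h. RNA was then isolated and FASN quantified by qRT-PCR.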
# [9] = CEETOX_H295R_ANDR: CeeTox H295R High-throughput Steroidogenesis Assay for Androstenedione (ANDR) (AID 2283436); settings: actives raise or lower the signal
# Method in brief: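 Medium from 48 h chemical-treated H295R adrenal cells was extracted with MTBE and androstenedione measured by LC-MS/MS. Activity was fit in both directions relative to DMSO. Cytotoxic concentrations were re-tested after dilution until MTT viability reached ≥70%.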
# [10] = read-out: Cyclin D2 (CCND2), CCND2 (gene 894); experiment: LTEA_HepaRG_CCND2: Life Technologies and Expression Analysis (LTEA) Assay for Cyclin D2 (CCND2) using HepaRG (AID 2283449); settings: mRNA level, 48 h; actives raise or lower the signal
# Method in brief: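 CCND2 transcript levels, quantified by qRT-PCR and normalised to three housekeeping genes, were fitted bidirectionally against 0.5% DMSO. HepaRG cultures were dosed 48 h in duplicate with an 8-point half-log series up to 100 uM.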
# Chain of Fatty acid synthase (Homo sapiens) (P49327 whole entry, looked up): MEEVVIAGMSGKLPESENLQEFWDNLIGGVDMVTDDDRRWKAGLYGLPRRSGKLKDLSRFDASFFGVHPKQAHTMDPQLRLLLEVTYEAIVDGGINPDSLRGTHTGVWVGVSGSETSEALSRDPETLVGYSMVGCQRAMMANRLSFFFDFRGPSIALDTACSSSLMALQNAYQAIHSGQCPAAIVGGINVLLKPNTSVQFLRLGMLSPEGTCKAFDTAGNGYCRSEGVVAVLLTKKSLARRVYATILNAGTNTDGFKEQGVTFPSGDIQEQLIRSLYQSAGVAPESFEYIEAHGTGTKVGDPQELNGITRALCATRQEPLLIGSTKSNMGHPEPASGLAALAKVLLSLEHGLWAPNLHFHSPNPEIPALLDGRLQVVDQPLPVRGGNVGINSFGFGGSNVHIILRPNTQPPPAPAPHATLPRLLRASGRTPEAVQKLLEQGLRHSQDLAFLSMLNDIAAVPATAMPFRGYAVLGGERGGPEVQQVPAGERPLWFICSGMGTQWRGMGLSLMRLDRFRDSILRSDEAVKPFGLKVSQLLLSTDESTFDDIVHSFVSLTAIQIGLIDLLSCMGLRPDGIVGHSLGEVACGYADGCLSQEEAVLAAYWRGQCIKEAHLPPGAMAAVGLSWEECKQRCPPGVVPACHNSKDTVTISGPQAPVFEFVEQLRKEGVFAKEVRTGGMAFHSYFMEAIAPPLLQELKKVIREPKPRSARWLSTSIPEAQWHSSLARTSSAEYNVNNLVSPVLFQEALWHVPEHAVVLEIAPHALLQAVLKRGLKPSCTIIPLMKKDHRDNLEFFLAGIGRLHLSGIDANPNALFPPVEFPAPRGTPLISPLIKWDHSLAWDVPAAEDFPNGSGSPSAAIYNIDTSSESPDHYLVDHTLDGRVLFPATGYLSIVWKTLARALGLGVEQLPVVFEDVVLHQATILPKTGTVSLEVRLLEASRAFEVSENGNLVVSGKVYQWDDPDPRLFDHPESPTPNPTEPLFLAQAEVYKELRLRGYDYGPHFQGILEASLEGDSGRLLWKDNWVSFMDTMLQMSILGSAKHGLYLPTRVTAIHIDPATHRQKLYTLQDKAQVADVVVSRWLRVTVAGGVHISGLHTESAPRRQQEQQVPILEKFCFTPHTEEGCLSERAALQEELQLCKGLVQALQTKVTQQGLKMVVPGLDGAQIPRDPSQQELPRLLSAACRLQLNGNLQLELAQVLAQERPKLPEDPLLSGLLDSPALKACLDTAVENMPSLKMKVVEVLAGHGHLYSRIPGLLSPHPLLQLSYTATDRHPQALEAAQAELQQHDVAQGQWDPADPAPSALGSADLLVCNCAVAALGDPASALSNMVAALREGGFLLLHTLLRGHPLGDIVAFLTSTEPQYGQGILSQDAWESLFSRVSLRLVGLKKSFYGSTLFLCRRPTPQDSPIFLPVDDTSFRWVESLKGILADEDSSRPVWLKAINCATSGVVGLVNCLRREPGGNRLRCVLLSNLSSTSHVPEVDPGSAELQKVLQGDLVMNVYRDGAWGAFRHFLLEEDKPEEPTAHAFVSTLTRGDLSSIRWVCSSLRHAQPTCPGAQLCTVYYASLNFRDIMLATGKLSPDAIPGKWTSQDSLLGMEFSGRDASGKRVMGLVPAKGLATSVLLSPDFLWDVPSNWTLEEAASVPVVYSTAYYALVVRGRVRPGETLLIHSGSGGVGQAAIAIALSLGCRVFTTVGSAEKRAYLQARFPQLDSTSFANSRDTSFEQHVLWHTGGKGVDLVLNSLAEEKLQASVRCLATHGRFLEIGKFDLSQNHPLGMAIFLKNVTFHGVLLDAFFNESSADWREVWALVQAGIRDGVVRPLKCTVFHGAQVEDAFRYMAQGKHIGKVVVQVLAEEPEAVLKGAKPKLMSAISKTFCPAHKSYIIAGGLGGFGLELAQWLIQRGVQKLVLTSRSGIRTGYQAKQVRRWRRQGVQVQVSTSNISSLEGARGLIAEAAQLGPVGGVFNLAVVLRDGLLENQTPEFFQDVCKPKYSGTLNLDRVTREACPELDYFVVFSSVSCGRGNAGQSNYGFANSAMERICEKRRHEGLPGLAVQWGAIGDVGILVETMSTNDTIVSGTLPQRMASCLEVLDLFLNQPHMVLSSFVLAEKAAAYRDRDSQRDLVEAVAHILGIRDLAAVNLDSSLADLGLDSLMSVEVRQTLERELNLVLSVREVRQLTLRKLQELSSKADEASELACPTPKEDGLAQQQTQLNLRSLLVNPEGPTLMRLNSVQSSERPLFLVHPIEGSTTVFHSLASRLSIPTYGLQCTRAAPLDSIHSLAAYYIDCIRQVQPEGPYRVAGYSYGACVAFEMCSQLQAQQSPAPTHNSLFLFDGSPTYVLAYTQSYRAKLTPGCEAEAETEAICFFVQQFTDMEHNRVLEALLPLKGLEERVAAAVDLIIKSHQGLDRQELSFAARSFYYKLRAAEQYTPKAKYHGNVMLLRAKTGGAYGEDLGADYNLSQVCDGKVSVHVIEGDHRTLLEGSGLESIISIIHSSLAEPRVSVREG
structure (smiles),measurement,setting,value
COC(=O)NC(=S)Nc1ccccc1NC(=S)NC(=O)OC,outcome,[1],inactive
same,outcome,[2],inactive
same,outcome,[3],inactive
same,outcome,[4],inactive
same,outcome,[5],inactive
same,outcome,[6],inactive
same,outcome,[7],inactive
same,outcome,[8],inactive
COP(=S)(OC)SCn1nnc2ccccc2c1=O,AC50,[1],2.27 µM (active)
same,outcome,[9],inactive
same,outcome,[5],inactive
same,outcome,[6],inactive
same,outcome,[7],inactive
same,outcome,[8],inactive
CCNP(=S)(OC)O/C(C)=C/C(=O)OC(C)C (stereo unspecified),outcome,[1],inactive
same,AC50,[2],50 µM (active)
same,outcome,[3],inactive
same,AC50,[4],50 µM (active)
same,outcome,[5],inactive
same,outcome,[6],inactive
same,outcome,[7],inactive
same,AC50,[8],36.3 µM (active)
CCOc1cc(C(C)(C)C)ccc1C1COC(c2c(F)cccc2F)=N1 (stereo unspecified),outcome,[1],inactive
same,outcome,[9],inactive
same,outcome,[6],inactive
same,outcome,[7],inactive
same,outcome,[8],inactive
CCCCC(C#N)(Cn1cncn1)c1ccc(Cl)cc1 (stereo unspecified),AC50,[1],4.02 µM (active)
same,outcome,[2],inactive
same,AC50,[3],0.832 µM (active)
same,AC50,[4],36.5 µM (active)
same,outcome,[7],inactive
same,AC50,[8],22.1 µM (active)
CCCC(=NOCC)C1=C(O)CC(CC(C)SCC)CC1=O (stereo unspecified),outcome,[1],inactive
same,outcome,[2],inactive
same,outcome,[3],inactive
same,outcome,[4],inactive
same,outcome,[5],inactive
same,AC50,[6],0.554 µM (active)
same,outcome,[7],inactive
same,outcome,[8],inactive
same,outcome,[10],inactive
CCOc1nc(C(Cl)(Cl)Cl)ns1,outcome,[1],inactive
same,outcome,[5],inactive
same,outcome,[6],inactive
same,outcome,[8],inactive
CC1(C)C(C=C(Cl)Cl)C1C(=O)OC(C#N)c1cccc(Oc2ccccc2)c1 (stereo unspecified),outcome,[1],inactive
same,outcome,[2],inactive
same,outcome,[3],inactive
same,outcome,[4],inactive
same,outcome,[5],inactive
same,outcome,[6],inactive
same,outcome,[7],inactive
same,outcome,[8],inactive
CCCN(CC)CC1COC2(CCC(C(C)(C)C)CC2)O1 (stereo unspecified),AC50,[1],0.112 µM (active)
same,outcome,[2],inactive
same,outcome,[3],inactive
same,AC50,[4],0.812 µM (active)
same,outcome,[5],inactive
same,outcome,[6],inactive
same,outcome,[7],inactive
same,AC50,[8],0.274 µM (active)
CCOP(=S)(OCC)Oc1nc(Cl)n(C(C)C)n1,AC50,[1],35.8 µM (active)
same,outcome,[2],inactive
same,outcome,[3],inactive
same,outcome,[4],inactive
same,outcome,[7],inactive
same,AC50,[8],30.5 µM (active)
same,outcome,[10],inactive
Nc1cnn(-c2ccccc2)c(=O)c1Cl,outcome,[1],inactive
same,outcome,[2],inactive
same,outcome,[3],inactive
same,outcome,[4],inactive
same,outcome,[5],inactive
same,outcome,[6],inactive
same,outcome,[7],inactive
same,outcome,[8],inactive
CC(C)N1C(=O)N(c2ccccc2)CSC1=NC(C)(C)C,outcome,[7],inactive
same,outcome,[8],inactive
Cc1cnc(C2=NC(C)(C(C)C)C(=O)N2)c(C(=O)O)c1 (stereo unspecified),outcome,[7],inactive
same,outcome,[8],inactive
CCCCOCN(C(=O)CCl)c1c(CC)cccc1CC,outcome,[7],inactive
same,outcome,[8],inactive
same,outcome,[10],inactive
O=P(O)(O)CCCl,outcome,[7],inactive
same,outcome,[8],inactive
CC(C)N1C(=O)c2ccccc2NS1(=O)=O,outcome,[7],inactive
same,outcome,[8],inactive
CC1(C)C(C(=O)OC(C#N)c2cccc(Oc3ccccc3)c2)C1(C)C (stereo unspecified),outcome,[7],inactive
same,outcome,[8],inactive
same,outcome,[10],inactive
O=c1n(Cl)c(=O)n(Cl)c(=O)n1Cl,outcome,[7],inactive
same,outcome,[8],inactive
CO/N=C(/C1=NOCCO1)c1ccccc1Oc1ncnc(Oc2ccccc2Cl)c1F,AC50,[7],50 µM (active)
same,AC50,[8],62.7 µM (active)
COP(=O)(OC)O/C(C)=C/C(=O)N(C)C,outcome,[7],inactive
same,outcome,[8],inactive
CN=C=S,outcome,[7],inactive
same,outcome,[8],inactive
COC(=O)N(C(=O)N1CO[C@@]2(C(=O)OC)Cc3cc(Cl)ccc3C2=N1)c1ccc(OC(F)(F)F)cc1,outcome,[7],inactive
same,AC50,[8],18.8 µM (active)
same,outcome,[10],inactive
CCOP(=O)(OCC)Oc1nc(Cl)c(Cl)cc1Cl,outcome,[7],inactive
same,AC50,[8],60.2 µM (active)
same,outcome,[10],inactive
CNC(=O)N(C)c1nnc(C(C)(C)C)s1,outcome,[7],inactive
same,outcome,[8],inactive
CS(=O)(=O)c1ccc(C(=O)C2C(=O)CCCC2=O)c([N+](=O)[O-])c1,outcome,[7],inactive
same,outcome,[8],inactive
Clc1cccc(C(Cl)(Cl)Cl)n1,outcome,[7],inactive
same,outcome,[8],inactive
COc1cc(OC)nc(NC(=O)NS(=O)(=O)c2ncccc2OCC(F)(F)F)n1,outcome,[7],inactive
same,outcome,[8],inactive
same,AC50,[10],0.223 µM (active)
Cc1cc(C)nc(Nc2ccccc2)n1,outcome,[7],inactive
same,outcome,[8],inactive
COCC(C)N(C(=O)CCl)c1c(C)csc1C (stereo unspecified),outcome,[7],inactive
same,outcome,[8],inactive
CCCCC(O)(Cn1cncn1)c1ccc(Cl)cc1Cl (stereo unspecified),AC50,[7],87.4 µM (active)
same,AC50,[8],85.7 µM (active)
same,outcome,[10],inactive
COc1ccc(-c2ccccc2)cc1NNC(=O)OC(C)C,outcome,[7],inactive
same,outcome,[8],inactive
same,outcome,[10],inactive
Cn1c(-c2ccccc2)cc(-c2ccccc2)[n+]1C,outcome,[7],inactive
same,AC50,[8],11.7 µM (active)
OC(c1ccc(Cl)cc1)(c1ccc(Cl)cc1)C(Cl)(Cl)Cl,AC50,[7],50 µM (active)
same,AC50,[8],34.8 µM (active)
CCNC(=O)NC(=O)C(C#N)=NOC,outcome,[8],inactive
same,outcome,[10],inactive
COC(=O)NS(=O)(=O)c1ccc(N)cc1,outcome,[7],inactive
same,outcome,[8],inactive
same,outcome,[10],inactive
CC(C)=CC1C(C(=O)OCc2coc(Cc3ccccc3)c2)C1(C)C (stereo unspecified),outcome,[7],inactive
same,outcome,[8],inactive
CS(=O)(=O)c1cc(C(F)(F)F)ccc1C(=O)c1cnoc1C1CC1,outcome,[7],inactive
same,outcome,[8],inactive
same,outcome,[10],inactive
O=C(O)c1c(Cl)ccc2cc(Cl)cnc12,outcome,[7],inactive
same,outcome,[8],inactive
same,outcome,[10],inactive
Cc1ccc(N=CN(C)C=Nc2ccc(C)cc2C)c(C)c1,outcome,[7],inactive
same,outcome,[8],inactive
N#Cc1c[nH]cc1-c1cccc2c1OC(F)(F)O2,outcome,[7],inactive
same,AC50,[8],1.51 µM (active)
same,outcome,[10],inactive
Nc1c(Cl)c(F)nc(OCC(=O)O)c1Cl,outcome,[7],inactive
same,outcome,[8],inactive
COC(=O)c1c(C(F)F)nc(C(F)(F)F)c(C2=NCCS2)c1CC(C)C,outcome,[7],inactive
same,outcome,[8],inactive
CCOc1nc(F)cc2nc(S(=O)(=O)Nc3c(Cl)cccc3Cl)nn12,outcome,[7],inactive
same,outcome,[8],inactive
same,outcome,[10],inactive
C=CCOC(=O)C(C)(C)OC(=O)c1cc(-n2c(=O)cc(C(F)(F)F)n(C)c2=O)ccc1Cl,outcome,[7],inactive
same,outcome,[8],inactive
Nc1c(Cl)c(Cl)nc(C(=O)O)c1Cl,outcome,[7],inactive
same,outcome,[8],inactive
CC(C)C1(C)N=C(c2ncccc2C(=O)O)NC1=O (stereo unspecified),outcome,[7],inactive
same,outcome,[8],inactive
C=C(C)CN(CC)c1c([N+](=O)[O-])cc(C(F)(F)F)cc1[N+](=O)[O-],outcome,[7],inactive
same,outcome,[8],inactive
